Experimental findings from PubChem BioAssay (NCI) are described below.

The panel holds about 83,000 compounds, 20% with a hit somewhere; the sample as a whole holds those more often.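 Results are percent growth after 48 hours of single-concentration exposure. 100 means growth as in untreated cells, lower positive values show inhibition; negative values down to -100 show cell death.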 Values without a mark were called inactive. Calls of active or inactive are those of the source.

The test system of this experiment is PC-3 prostate. Nature of the experiment: NCI-60 one-dose screen, 48 h (100 = growth as untreated, 0 = no growth, -100 = all killed). Conditions: 10 µM. The procedure:
Growth inhibition of the PC-3 human tumor cell line is measured as a screen for anti-cancer activity. Cells are grown in 96 well plates and exposed to the test compound for 48 hours. Compounds are tested at a single concentration, which is 10^-5 M for most compounds. The reported endpoint is percent growth (GI% or GIPRCNT), where numbers from 0 - 100% represent growth inhibition, and numbers from -100% - 0 represent cell death. For example, a value of 40 represents 60% growth inhibition. A value of 0 means no net growth occurred over the course of the experiment. A value of -40 indicates 40% of cells at the beginning of the experiment died by the end of the experiment. A value of -100 means all cells are dead at the end of the experiment.
NCI-60 Human Tumor Cell Lines Screen was performed using the standard one-dose NCI protocol, which is described in more detail at https://dtp.cancer.gov/discovery_development/nci-60/default.htm.
Compounds with GIPRCNT values below 10 were considered active. Activity score was based on GIPRCNT using the following formula: […]
Score is 0 for GIPRCNT values of 100 or above, 50 for GIPRCNT values of 0, and 100 for GIPRCNT values of -100.
For the compound `CCCCCCCCN(CCCCCCCC)CCCCCCCCCN1CCCc2cc(OC)ccc21`, the growth was 85.2%.
As for `N#CCCN1C/C(=C/c2ccc(Br)cc2)C(=O)/C(=C/c2ccc(Br)cc2)C1`, the growth was -34% (active).
The result for `Cc1ccc(Nc2cc(C)nc(NCCCNc3ccnc4cc(Cl)ccc34)n2)cc1` reads -38.4% (active); that for `Cc1ccc(C)c(C(O)(c2cc(C)ccc2C)C2(O)CCCCC2)c1`, 86.8%; that for `O=C1OCC2=C1C(c1cccc(Br)c1)c1cc3c(cc1N2CCO)CCC3` (stereo not given), 22.4%.
With `O=C(NN1C(=O)CSC1c1ccc(Cl)cc1)c1cccnc1` (stereo not given), the growth is 93.6%.
Regarding `COc1ccc2c(c1)-c1c(c3cc(OC)ccc3n(CCN(C)C)c1=O)C2=O`, the growth is 21.5%.
Turning to `O=C1/C(=C/c2ccc(Cl)cc2)SC(=Nc2ccc(Cl)cc2)N1Cc1nc2ccccc2[nH]1`, the growth is 41.6%.
For the compound `O=C1Nc2ccc(Cl)cc2/C1=C\c1c(-c2ccc(Cl)cc2)nc2sc(C3CC3)nn12`, the growth is 75.6%.
The result for `COc1cc(Nc2ccnc(NCCNc3ccnc4cc(Cl)ccc34)n2)cc(OC)c1` reads 46.5%.
Regarding `C#Cc1ccc(-n2c(/C=C/c3ccc4ccccc4n3)nc3ncccc3c2=O)cc1`, the growth is -28.6% (active).
For the compound `COc1cc(CNc2ccccc2C(=O)N2CCN(C(=O)c3cc(-c4cc(OC)c(OC)c(OC)c4)n4nc(-c5ccccc5)cc4n3)CC2)cc(OC)c1OC`, the growth was 26.9%.
With `O=C(N/N=C/c1cc2ccccc2c2ccccc12)c1cc(O)c(O)c(O)c1`, the growth was 52.3%.
Under `Nc1ccc2cc(S(=O)(=O)O)cc(O)c2c1N=Nc1ccc(F)cc1` stands 91.5%.
For the compound `O=C(Nc1nc2ccc(F)cc2s1)c1cc(-c2ccc(F)cc2)n2nc(-c3ccccc3)cc2n1`, the growth is 84.2%.
In the case of `O=[P@@]1(c2ccccc2)O[C@H](COCc2ccccc2)[C@@H](OCc2ccccc2)[C@H](OCc2ccccc2)[C@H]1O`, the growth is 78.7%.
Under `COc1cc2cc3c(nc2cc1OC)CCN3Cc1ccc(NC(=O)Nc2ccc(F)cc2F)cc1` stands 68.8%; under `COc1ccc(/C=C2/CN(CCC#N)C/C(=C\c3ccc(OC)cc3)C2=O)cc1`, -11.7% (active).
As to `COc1ccc2c(c1)nc(N)c1c3cccnc3cn21`, the growth was 20.6%.
With `COc1cc(Cl)cc(-c2nn(-c3cccc(NC(=O)c4ccc(N5CCOCC5)c(C(F)(F)F)c4)c3)cc2-c2ccncc2)c1`, the growth was 29.1%.
The result for `S=c1[nH]ccn1-c1c(Cl)cccc1Cl` reads 106%; that for `Cn1c(N)c(N=Nc2ccc(S(=O)(=O)Nc3nccs3)cc2)c(=O)n(C)c1=O`, 90.5%.
With `COc1ccc(-c2nc3sc(-c4ccccc4)c(-c4ccccc4)n3c2/C=C/C(=O)c2ccccn2)cc1`, the growth was 3.71% (active).
For `Fc1ccc2nc(-c3nc(-c4ccccc4)n4ccccc34)[nH]c2c1`, the growth was -71% (active).
The result for `CCN(CC)CCN1CC(=O)Nc2cc(Cl)ccc21` reads 90.8%; that for `O=c1[nH]c2ccc(Cl)cc2c2ccccc12`, 92.8%.
`Cc1cc(C)c2c(n1)sc1c(Nc3ccc(Cl)cc3)ncnc12`: the growth is 49.2%.
For the compound `O=C1/C(=C\c2ccc(Br)cc2)CN(C(=O)c2ccccc2F)C/C1=C\c1ccc(Br)cc1`, the growth was 3.89% (active).
With `CCCN(CCC)CCC(O)c1cc2c(c3ccccc13)CCCC2` (stereo not given), the growth is 80.9%.
As for `COc1ccc(OC)c(/C=C/c2nc(SC)n(-c3ccc(Cl)cc3)n2)c1`, the growth is 38.9%.
`CO/N=C(/C(=O)NC1C(=O)N2C(C(=O)O)=C(COC(N)=O)CSC12)c1ccco1` (stereo not given): the growth was 101%.
As for `CN(C)CCN=c1nc2c(c(N)n1-c1ccccc1)c(=S)n(-c1ccccc1)c(=S)n2-c1ccccc1`, the growth was 31%.
With `CCCCCC(=O)c1ccc(OCCCN2CCN(C(=O)OCC)CC2)cc1`, the growth was 78.7%.
With `Oc1[nH]c2ccc(Cl)cc2c1/C=c1/ccc2c(c1)N=C(c1cccs1)N=2`, the growth was 62.5%.
On to `ClC(Cl)(Cl)c1nc2nccnc2[nH]1`, for which the growth is 102%.
For the compound `CCn1cc(C(=O)O)c(=O)c2cnc(N3CCCC3)nc21`, the growth is 102%.
Turning to `CCN(CC)CCNC(=O)c1ccc(NC(C)=O)cc1`, the growth was 104%.
The result for `Cc1cs/c(=N\NC(=O)c2cc(-c3cc4ccccc4o3)nn2-c2ccccc2)n1-c1ccccc1` reads 114%; that for `COc1cccc(NC(=O)c2sc3nc4c(cc3c2N)C(O)CCC4)c1` (stereo not given), 25.4%.
For `Cn1c([N+](=O)[O-])cnc1/C=C1\Oc2cc(Cl)ccc2C1=O`, the growth was -12.5% (active).
